The record followed here is PubChem BioAssay AID2391 (Southern Research Specialized Biocontainment Screening …, 2010).

Values joined by “and” are separate entries in the source; they are usually repeats but may differ in a detail not shown here. Equal entries are not always repeated. Screen size: about 310,000 compounds; about 410 (0.13%) were called active. Not shown: some 2% with an inconclusive outcome. How the calls were made is not given here. Not all results are given here. Measured potencies and affinities stand elsewhere.

The assay in a line: RSV antiviral activity via CPE protection, HEp-2 cells, primary 10 µM value included (AID 2391). The settings on record: RSV-induced CPE inhibition, at 10 µM, stronger effect = higher value.
As to `CC(CCc1ccc(O)cc1)NCCC(c1ccccc1)c1ccccc1` (stereo not given), the CPE inhibition is 1.43% (inactive).
As to `CC(CCc1ccc(O)cc1)NCc1ccc(Cl)cc1Cl` (stereo not given), the CPE inhibition is 0.07% (inactive).
As for `COc1ccc(C(=O)NCc2nnc(SCC(=O)N3CCC(C)CC3)o2)cc1`, the figure is 1.04% (inactive); as for `Cc1ccc(C2(c3ccc(C)cc3)CC2C(=O)NC(C)C)cc1` (stereo not given), 10.9% (inactive).
The same measure for `O=C(Nc1cccc(C(=O)Nc2cccc(C(F)(F)F)c2)c1)c1ccc(=O)[nH]c1`: 0.31% (inactive).
Take `Cc1cc(OC(C)C(=O)NCCN2CCOCC2)c2c(C)cc(=O)oc2c1` (stereo not given): the CPE inhibition was 1.3% (inactive).
Turning to `CC(=O)Nc1ccc(S(=O)(=O)N2CCCc3ccccc32)cc1`, the CPE inhibition is 1.45% (inactive).
The same measure for `COC(=O)Nc1ccc(S(=O)(=O)N2CCCc3ccccc32)cc1`: 1.75% (inactive).
For the compound `COc1ccccc1CCNS(=O)(=O)c1cc2c3c(c1)CCN3C(=O)CC2`, the CPE inhibition was 2.18% (inactive).
As for `CC(=O)c1cc2c(cc1NC(=O)c1ccc(C)cc1)OCO2`, the figure is 1.4% (inactive); as for `COc1ccc(CC(=O)Nc2cccc(-c3cn4ccccc4n3)c2)cc1`, 20.4% (inactive); as for `Cc1cccc2nc(-c3cccc(NC(=O)c4ccc(Cl)cc4)c3)cn12`, 6.87% (inactive).
As to `Cc1cc(Cl)cc(C)c1OCCCCCn1ccnc1`, the CPE inhibition is 16.9% (inactive).
Regarding `Cc1cc(Cl)cc(C)c1OCCCCn1ccnc1`, the CPE inhibition is 0.28% (inactive).
The same measure for `Cc1cc(C(=O)Nc2ccccc2C)c2ccccc2n1`: -1.47% (inactive); for `CCn1c(SCc2ccc(F)cc2)nnc1-c1nn(-c2ccccc2)ccc1=O`: 5.54% (inactive).
The same measure for `CCn1c(SC)nnc1-c1nn(-c2ccccc2)ccc1=O`: 3.93% (inactive).
The same measure for `CCOc1ccc(Nc2ccc(S(=O)(=O)N3CCN(C)CC3)cc2[N+](=O)[O-])cc1OCC`: 2.73% (inactive); for `C/C(N)=C(/C#N)C(=O)CSc1nc2ccccc2c(=O)n1-c1ccc(C)cc1`: 1.33% (inactive).
Regarding `C/C(N)=C(/C#N)C(=O)CSc1nc2ccccc2c(=O)n1-c1ccc(C)c(Cl)c1`, the CPE inhibition was 3.58% (inactive).
As for `COC(=O)c1cc2n3ccccc3c(C)c(-c3ccccc3)c-2c1C(=O)OC`, the figure is 25.1% (inactive); as for `COC(=O)c1cc2c(C)c(C)c3ccccn3c-2c1C(=O)OC`, 2.03% (inactive).
As for `COc1ccc(NC(=O)C2C3C=CC4(O3)C2C(=O)N(CCN2CCCCC2C)C4C(=O)NC2CCCCC2)cc1` (stereo not given), the figure is -0.76% (inactive); as for `Cc1[nH]c2ccc(-c3nnc(SCC(=O)c4ccc(F)cc4)o3)cc2c1C`, -1.57% (inactive); as for `Cc1cc(C)c(C)c(C(=O)CSc2nnc(-c3ccc4[nH]c(C)c(C)c4c3)o2)c1C`, 55.5% (inactive).
In the case of `COc1cc(C)c(C(C)C)cc1S(=O)(=O)n1cnc(C)c1`, the CPE inhibition was 11.6% (inactive).
As for `Cc1cc(C)c2c(-n3cccc3)c(C(=O)NNS(=O)(=O)c3ccccc3)sc2n1`, the figure is 15.3% (inactive); as for `Cc1cc(C)c2c(-n3cccc3)c(C(=O)NNS(=O)(=O)c3ccc(Br)cc3)sc2n1`, 53.3% (inactive); as for `COc1ccc(N(CC(=O)NCc2ccc(Cl)cc2)S(=O)(=O)c2c(C)n[nH]c2C)cc1`, 2.71% (inactive).
As for `O=C(O)c1cc(NS(=O)(=O)c2cccs2)cc(NS(=O)(=O)c2cccs2)c1`, the figure is 0.42% (inactive); as for `COc1ccc(-c2cc3nc(C)cc(C)n3n2)cc1`, 2.75% (inactive).
As for `Cc1cc(C)n2nc(-c3ccccc3)cc2n1`, the figure is -2.3% (inactive); as for `COc1ccc(CNc2ncnc3sccc23)cc1OC`, 0.7% (inactive).
For `COc1ccc(NCC(=O)Nc2cc(S(=O)(=O)N3CCOCC3)ccc2N2CCOCC2)c(OC)c1`, the CPE inhibition is 1.68% (inactive).
For the compound `COc1ccccc1CC(=O)Nc1cc(S(=O)(=O)N2CCOCC2)ccc1N1CCOCC1`, the CPE inhibition was 0.24% (inactive).
The same measure for `CC1CCCC(C)N1C(=O)CSc1nccc(=O)[nH]1` (stereo not given): 0.35% (inactive); for `COC(=O)c1ccc(C(=O)OCc2nc3cc4ccccc4cc3[nH]2)cc1`: 2.73% (inactive); for `Nc1ccc2nc(Cc3ccccc3)[nH]c2c1`: -1.63% (inactive).
The same measure for `Nc1ccc(C(=O)OCc2nc3ccccc3[nH]2)cc1`: 1.24% (inactive); for `Cc1ccc2nc(Cc3ccc(N)cc3)[nH]c2c1`: -0.3% (inactive); for `Cc1cccc(N2CCN(C(=O)C3CCC(=O)N(C4CC4)C3)CC2)c1C` (stereo not given): -0.26% (inactive).
The same measure for `O=C(Cc1ccc(-n2c(=O)c3ccccc3n(CC(=O)Nc3ccc(F)cc3F)c2=O)cc1)NCc1ccco1`: -0.99% (inactive).
As for `CCN(CC(=O)Nc1ccc(OC)cc1)C(=O)c1ccccc1Sc1ccccc1C#N`, the CPE inhibition is -1.42% (inactive).
As for `COc1ccccc1CNC(=O)C1CCCN(S(=O)(=O)c2cccc3cccnc23)C1` (stereo not given), the figure is 0.63% (inactive); as for `Cc1ccc(NC(=O)C2CCCN2S(=O)(=O)c2cccc3cccnc23)cc1F` (stereo not given), 52.8% (inactive); as for `Cc1cc(C)cc(NC(=O)C2CCCN2S(=O)(=O)c2cccc3cccnc23)c1` (stereo not given), 58.5% (inactive).
As for `COc1ccc(NC(=O)C2CCCN2S(=O)(=O)c2cccc3cccnc23)c(OC)c1` (stereo not given), the figure is 7.4% (inactive).
As for `Cc1ccccc1NC(=O)C1CCCN(S(=O)(=O)c2cccc3cccnc23)C1` (stereo not given), the figure is 0.2% (inactive).
With `COc1ccccc1CNC(=O)C1CCN(S(=O)(=O)c2cccc3cccnc23)CC1`, the CPE inhibition was 3.16% (inactive).
The same measure for `COc1cccc(CN2CC(C(=O)NCCn3ccc(C)n3)CCC2=O)c1` (stereo not given): 0.1% (inactive).
The same measure for `Cc1ccc2[nH]c(=O)c(N3CCOCC3)c(-c3ccccc3)c2c1`: 0.29% (inactive).
As for `CSCCC1NC(=O)N(CC(=O)Nc2c(C(C)C)cccc2C(C)C)C1=O` (stereo not given), the figure is -0.56% (inactive).
For `C/C(CCc1ccccc1)=N\NC(=O)CC(=O)NCCc1ccccc1`, the CPE inhibition was 1.3% (inactive).
As for `CCSc1nnc(SCC(=O)N2CCN(C(=O)c3ccco3)CC2)s1`, the figure is 1.6% (inactive); as for `Cc1ccc(-c2noc(CCC(=O)NCCc3ccccc3Cl)n2)cc1`, 15.4% (inactive).
Consider `Cc1ccc2c(c1)cc(C(=O)N[C@@H](Cc1ccccc1)C(=O)O)n2C`, for which the CPE inhibition was 1.38% (inactive).
As for `Cc1c(C(=O)NCc2cccs2)oc2ccccc12`, the figure is 6.49% (inactive); as for `Cn1c(C(=O)NCc2cccs2)cc2c(=O)n(C)c3ccccc3c21`, 0.91% (inactive); as for `Cn1c(C(=O)NCC2CCCO2)cc2oc3ccccc3c21` (stereo not given), 3.52% (inactive).
As for `Cc1ccc(CNC(=O)c2cc3c(=O)n(C)c4ccccc4c3n2C)cc1`, the figure is 0.79% (inactive); as for `CCOc1ccc(CNC(=O)CCn2c(=O)oc3ccccc32)cc1`, 2.74% (inactive).
The same measure for `COc1ccc(CNC(=O)c2cc3c(=O)[nH]c4ccccc4c3n2C)cc1`: 2.27% (inactive).
`COCCNC(=O)c1cc2oc3ccccc3c2n1C`: the CPE inhibition is 1.43% (inactive).
In the case of `NC(=O)c1ccc(OCC2CCCO2)cc1` (stereo not given), the CPE inhibition is 0.89% (inactive).
As for `Cc1cccc(COCC(CC(C)C)N2CCN(C(=O)c3ccc(C(C)(C)C)cc3)CCC2=O)c1` (stereo not given), the figure is -2.89% (inactive); as for `COCCn1c(-c2ccccc2)nc2oc3ccccc3c(=O)c2c1=O`, 1.49% (inactive); as for `O=C(c1ccccc1Br)N1N=C(c2ccccc2)CC1c1ccccc1F` (stereo not given), 13.7% (inactive).
As for `Cc1c(C)c2ccc(OCC(=O)NCc3ccccn3)cc2oc1=O`, the figure is 1.94% (inactive); as for `Cc1cc(=O)oc(C)c1C(=O)NCCc1ccccc1`, -0.07% (inactive).
The same measure for `CCC(=O)Nc1sc2c(c1C(=O)OC)CCN(Cc1ccccc1)C2`: -0.39% (inactive); for `Cc1ccc(C(CC(=O)O)C2CCOC(C)(C)C2)cc1` (stereo not given): 0.31% (inactive).
On to `c1ccc(Cn2nnc3c(N4CCOCC4)ncnc32)cc1`, for which the CPE inhibition is 1.51% (inactive).
The same measure for `c1ccc(Cn2nnc3c(N4CCCC4)ncnc32)cc1`: -0.08% (inactive).
As for `Cc1nnc2sc(-c3cccc(F)c3)nn2c1=O`, the figure is 0.29% (inactive).
As for `CC(C)CN1CCN(Cc2cnc(-c3ccc(Cl)cc3)nc2)CC1CCO` (stereo not given), the CPE inhibition was 19.2% (inactive).
Consider `O=C(Nc1nnc(C2=COCCO2)o1)c1ccc([N+](=O)[O-])cc1`, for which the CPE inhibition was 0.76% (inactive).
`CCc1cccc(C)c1NC(=O)C1CC=CCC1C(=O)O` (stereo not given): the CPE inhibition is -1.43% (inactive).
The same measure for `O=c1oc(/C=C/c2ccco2)nc2sc3c(c12)CCC3`: 2.04% (inactive).
As for `COc1ccc(/C=C/c2nc3sc4c(c3c(=O)o2)CCC4)cc1`, the figure is 2.5% (inactive); as for `Cc1ccc(OCC(=O)N2c3ccccc3CC2C)c([N+](=O)[O-])n1` (stereo not given), -0.02% (inactive).
As for `O=C(NN=C1c2ccccc2-c2ccccc21)c1ccccn1`, the figure is 1.09% (inactive); as for `CCN(CC)CCOc1ccc2c(c1)C(=NNC(=O)c1ccccn1)c1cc(OCCN(CC)CC)ccc1-2`, -1.74% (inactive).
In the case of `COc1ccc(/C(C)=N/Nc2ccc(C(=O)O)cc2)c(OC)c1`, the CPE inhibition is 1.98% (inactive).
The same measure for `COc1ccc(OC)c(/C(C)=N/Nc2ccc(C(=O)O)cc2)c1`: 0.2% (inactive); for `COc1ccc2[nH]c(C)c(C(=O)CN3CCN(C/C=C/c4ccccc4)CC3)c2c1`: 4.44% (inactive).
As for `CC(C)C1Cc2c(sc3c2c(=O)n(-c2ccccc2)c2n[nH]c(=S)n32)CO1` (stereo not given), the figure is 2.95% (inactive).
The same measure for `CC(/C=N/NC(=O)c1cc(-c2ccc(C)o2)[nH]n1)=C\c1ccccc1`: 0.3% (inactive); for `COc1cccc(NC(=O)NCCCCc2ccccc2)c1`: 6.21% (inactive).
As for `CC(C)(C)c1ccc(O)c(O)c1`, the CPE inhibition was 3.31% (inactive).
As for `Cc1cc(C(C)(C)C)c(O)c(C(C)(C)C)c1`, the figure is -0.15% (inactive); as for `NNC(=O)c1csc(-c2cccc(C(F)(F)F)c2)n1`, 9.01% (inactive).
The same measure for `O=C(c1cc(Br)ccc1OC(F)F)N1CCN2CCCC2C1` (stereo not given): 0.87% (inactive); for `CCn1ncc(/C=C/C(=O)Nc2c(C)nn(Cc3ccc(Cl)cc3Cl)c2C)c1C`: 0.17% (inactive).
Take `O=C(/C=C/c1ccc(O)c(O)c1)O[C@@H]1C[C@](O)(C(=O)O)C[C@@H](O)[C@H]1O`: the CPE inhibition was 39.5% (inactive) and 4.56% (inactive).
As for `O=C(O)/C=C/c1ccc(O)c(O)c1`, the figure is 0.47% (inactive).
